High-throughput results (PubChem BioAssay)
Compounds with a hit are over-represented: about 4.1% of the library has one in this group of screens.
PglD inh – blocks C. jejuni PglD acetyltransferase activity. purified PglD enzyme, DTNB colorimetric CoA detection. inhibition, % at 12.5 µM. 0.098% of 360,000 active. AID 602405; in the data active = inhibition above about 16%, passing the limit was not always enough
NSD2 inh – inhibitors of human histone methyltransferase NSD2 | NSD2 peptide methylation, AlphaScreen, 120 min | O96028 | inhibition, % at 12.5 µM | 0.54% of 310,000 active; in the data active = inhibition above about 50%
F508del corr – CFTR F508del correction in bronchial cells | CFBE cells, YFP halide quenching; stimulated with forskolin plus potentiator P3; % fluorescence drop versus neutral controls | activity (quench increase), % at 7.58 µM | 0.36% of 350,000 active | AID 720511;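 active = mean added fluorescence quench of at least 8% versus neutral control, with both replicates also reaching 8%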;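 also: cells transiently co-express mutant CFTR-F508del with the halide-sensitive YFP; corrector assay measuring rescue of mutant channel to the surface after 24 h compound exposure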
ALR H2O2 inh – blocks human ALR sulfhydryl oxidase activity; P55789; 3.8% of 290,000 active; inhibition, % (no concentration beside the values); purified ALR, DTT oxidation, H2O2 HRP-luminol luminescence;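 active = mean replicate inhibition above about 79%, with every replicate also reaching it, limit read from the data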
Target sequence (P55789 whole entry, looked up): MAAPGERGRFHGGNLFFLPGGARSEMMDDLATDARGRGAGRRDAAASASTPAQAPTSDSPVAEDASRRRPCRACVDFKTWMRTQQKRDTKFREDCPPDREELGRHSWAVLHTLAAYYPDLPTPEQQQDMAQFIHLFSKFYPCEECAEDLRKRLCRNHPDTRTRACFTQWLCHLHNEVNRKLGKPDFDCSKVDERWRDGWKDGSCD
HIV Env fusion – inhibitors of HIV Env-mediated cell fusion; HeLa-JRFL Env/CEM21 cell fusion, luciferase; inhibition, % at 12.3 µM; 1.1% of 360,000 active; AID 651610;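 active = mean replicate inhibition score of at least 50 and every replicate individually at or above 50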;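 also: 0% = plate neutral controls and 100% = maraviroc near 300 nM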
CASP6 VEID inh – caspase-6 (human) enzyme inhibition. inhibition, % at 12.5 µM. P55212. 0.53% of 350,000 active. purified caspase-6, Z-VEID-R110 cleavage fluorescence;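 active = mean inhibition across replicates at least about 35%, with every replicate also reaching that limit, limit read from the data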;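 also: 0% = median of neutral control wells and 100% = no fluorescence left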
Target sequence (P55212 24-179 limits assumed): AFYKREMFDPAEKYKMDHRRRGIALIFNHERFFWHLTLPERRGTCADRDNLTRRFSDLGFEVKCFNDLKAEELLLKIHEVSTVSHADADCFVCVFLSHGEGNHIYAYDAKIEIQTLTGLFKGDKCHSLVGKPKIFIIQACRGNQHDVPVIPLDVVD
Target sequence (P55212 194-293 limits assumed): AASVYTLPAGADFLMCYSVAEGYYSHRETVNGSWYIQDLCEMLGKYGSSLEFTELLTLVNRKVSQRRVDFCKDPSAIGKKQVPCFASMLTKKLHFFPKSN
AlphaScreen art – AlphaScreen assay artifact in NSD2 counter-screen. shares compounds with NSD2 inh. AlphaScreen artifact counterscreen, preloaded methylated H4 peptide. AC35, µM (highest dose often 10 µM), inactives show top-dose activity change, negative = signal loss. 9.4% of 1,500 active. AID 1053174; call rule not given here
Active calls of the source: *; [ ] = another dose, or the depositor's remark.

For Fc1ccccc1NC(=S)Nc1cccc2cnccc12 the results were NSD2 inh 99.3*, F508del corr -1.7, ALR H2O2 inh 22.3, HIV Env fusion 7.5, CASP6 VEID inh 27.2 and AlphaScreen art -3.8%.
Cc1ccc(C(=O)NNc2c3ccccc3nc3ccccc23)cc1 was read as PglD inh -6.6, NSD2 inh 2.9, F508del corr 1.4, ALR H2O2 inh 22.2, HIV Env fusion 12.2 and CASP6 VEID inh 0.1.
Screening C[C@H]1CN([C@@H](C)CO)C(=O)c2cccc(NC(=O)Nc3cccc4ccccc34)c2O[C@H]1CN(C)CC1CCCCC1 returned PglD inh -1.9, F508del corr 2.5 and CASP6 VEID inh 1.5.
Cc1noc(C)c1NC(=O)N(C)C[C@H]1OCCCC[C@@H](C)Oc2ccc(NC(=O)c3ccncc3)cc2C(=O)N([C@H](C)CO)C[C@@H]1C was read as PglD inh -2.4, F508del corr -0.5, HIV Env fusion -1.8[16.7 µM] and CASP6 VEID inh -1.2.
`O=[N+]([O-])c1ccc(N/N=C/c2cccs2)nc1` gave NSD2 inh 52.4*, F508del corr -4.1, ALR H2O2 inh -12.1, HIV Env fusion -78.8, CASP6 VEID inh 1.3 and AlphaScreen art -1.4%.
Cc1ccccc1NC(=O)CSc1nc2cc3c(cc2cc1C)CCC3 was read as F508del corr 2.7, ALR H2O2 inh -3.2 and CASP6 VEID inh 0.1.
Screening CCOC(=S)SCC(=O)Nc1nc(C)c(C)s1 returned PglD inh 0.3, NSD2 inh 51.4*, F508del corr 2.7, ALR H2O2 inh 98.4*, HIV Env fusion -8.0, CASP6 VEID inh 0.1 and AlphaScreen art -2.2%.
Screening CC(=O)N(Cc1ccc(F)cc1)c1cccc(C)c1C returned NSD2 inh -1.6, F508del corr 1.5, ALR H2O2 inh -2.4, HIV Env fusion 9.9 and CASP6 VEID inh 0.3.
For COC(=O)c1ccccc1-c1ccc(C(c2c(C)[nH][nH]c2=O)c2c(C)[nH][nH]c2=O)o1 the results were NSD2 inh 196.2*, ALR H2O2 inh -12.5, HIV Env fusion -19.0, CASP6 VEID inh 41.8* and AlphaScreen art 1.1%.
`CCN(CC)c1ccc2c(C)c(CN3CCOCC3)c(=O)oc2c1` gave PglD inh -2.7, NSD2 inh -0.5 and ALR H2O2 inh 13.3.
For CO[C@H]1CN(C)C(=O)c2cc(NC(=O)C3CCCC3)ccc2OC[C@H](C)NC[C@H]1C the results were PglD inh -2.9, F508del corr 1.3 and CASP6 VEID inh -0.2.
Screening Oc1ccccc1CNc1cccc2cccnc12 returned NSD2 inh 53.1*, F508del corr -3.6, ALR H2O2 inh -125.0, HIV Env fusion -26.5, CASP6 VEID inh -3.6 and AlphaScreen art -1.6%.
O=C(N/N=C/c1ccccc1O)c1cccc(C(F)(F)F)c1 was read as PglD inh 3.6, NSD2 inh -2.4, ALR H2O2 inh -5.8 and HIV Env fusion -33.2.
C[C@H](CO)N1C[C@H](C)[C@@H](CN(C)S(=O)(=O)c2cn(C)cn2)Oc2ncc(C3=CCCC3)cc2C1=O was read as PglD inh -5.6, F508del corr 0.5, HIV Env fusion -10.7[16.7 µM] and CASP6 VEID inh 0.9.
Screening Cc1ccc(NC(=O)Cn2nnc(C(=O)NCc3ccccc3)c2N)cc1C returned PglD inh -4.4, NSD2 inh 55.6*, ALR H2O2 inh -8.0, HIV Env fusion -69.8, CASP6 VEID inh 1.7 and AlphaScreen art -2.4%.
For COc1cc(/C=C2\C(=N)N3N=C(S(C)(=O)=O)SC3=NC2=O)ccc1OC(=O)c1cccs1 the results were PglD inh -6.8, NSD2 inh 62.3*, F508del corr 1.6, ALR H2O2 inh 30.3, HIV Env fusion 5.6, CASP6 VEID inh 43.3* and AlphaScreen art -6.6%.
For CN1CCN(C(=O)[C@@H]2[C@@H](CO)[C@@H]3Cn4c(ccc(-c5cncnc5)c4=O)[C@@H]3N2CC2CC2)CC1 the results were PglD inh -2.1, HIV Env fusion 5.4[16.7 µM] and CASP6 VEID inh 0.3.
For O=C1c2ccccc2C(=O)N1CCC(c1ccc(F)cc1)c1ccco1 (stereo unspecified) the results were PglD inh 1.0, NSD2 inh 118.9*, ALR H2O2 inh 38.0 and AlphaScreen art -1.8%.
Cc1ccc(C2=NC(C)(C)N=C2SCC(=O)Nc2ccc(Cl)cc2)cc1 was read as PglD inh -2.1, NSD2 inh -3.3 and HIV Env fusion -36.5.
Screening N#Cc1c(SCC(=O)OCc2ccccc2)nsc1SCC(=O)OCc1ccccc1 returned PglD inh 4.2, NSD2 inh 126.0*, ALR H2O2 inh -2.8, HIV Env fusion -36.0, CASP6 VEID inh -4.6 and AlphaScreen art -4.4%.
`COc1cc(OC)nc(NC2OC(=O)c3ccccc32)n1` (stereo unspecified) gave PglD inh -0.5, NSD2 inh 104.1*, ALR H2O2 inh 5.6, HIV Env fusion -6.4 and AlphaScreen art 3.8%.
`Cc1ccc(C(C[N+](=O)[O-])c2c(C)[nH]n(-c3ccccc3)c2=O)cc1` (stereo unspecified) gave PglD inh 2.0, NSD2 inh 102.9*, ALR H2O2 inh 4.3, HIV Env fusion -2.1, CASP6 VEID inh 0.7 and AlphaScreen art -3.2%.
`COc1cc2sc(C)nc2c2ccccc12` gave PglD inh 7.0, NSD2 inh 64.0*, F508del corr -2.4, HIV Env fusion -7.1, CASP6 VEID inh 40.4* and AlphaScreen art -0.6%.
Screening CN1CCN(/N=C/c2ccc(Br)cc2)CC1 returned PglD inh 4.4, NSD2 inh 2.5, F508del corr 1.1, ALR H2O2 inh -1.1, HIV Env fusion 1.4 and CASP6 VEID inh 0.5.
CC1CCN(C(=O)CN(Cc2ccc(Cl)cc2)S(C)(=O)=O)CC1 was read as PglD inh 4.7, NSD2 inh 61.7*, F508del corr 0.0, ALR H2O2 inh -4.9, HIV Env fusion 27.0, CASP6 VEID inh 1.5 and AlphaScreen art -7.8%.
`C[C@@H]1CN([C@@H](C)CO)C(=O)Cc2cc(NC(=O)Cn3cnnn3)ccc2O[C@@H]1CN(C)Cc1ccc2c(c1)OCO2` gave PglD inh 0.8, F508del corr 0.6, HIV Env fusion -2.9[16.7 µM] and CASP6 VEID inh -1.2.
Cc1[nH][nH]c(=O)c1C(c1ccc(-c2ccc(Cl)c(C(=O)O)c2)o1)c1c(C)[nH][nH]c1=O was read as NSD2 inh 131.4*, F508del corr -0.9, HIV Env fusion 2.9 and AlphaScreen art 1.9%.
